# Screens from PubChem BioAssay.
# CCHFV vOTU inh: CCHFV vOTU protease inhibition | Pep-AMC fluorescence | inhibition, % at 11.5 µM | actives 0.55% (n = 370,000); in the data active = inhibition above about 30%
# PriA SSB inh: blocks PriA binding to SSB C-terminal tail; AID 1272365; inhibition, % at 33 µM; actives 0.6% (n = 430,000); AlphaScreen SSBct-PriA binding, biotinylated peptide; in the data active = inhibition mostly above about 37%, no sharp cut-off; inactive = mostly below about 20%
# SARS 3CLpro inh: SARS-CoV 3CLpro protease inhibition. AID 1706. inhibition, % at 6 µM. recombinant SARS-CoV 3CLpro, quenched FRET peptide cleavage. actives 0.14% (n = 290,000). P0C6X7; in the data active = inhibition above about 12%
# DUSP3 inh: inhibitors of human VHR1 phosphatase (DUSP3); P51452; recombinant VHR phosphatase, pNPP absorbance; inhibition, % at 13.3 µM; actives 0.52% (n = 290,000); AID 1654; in the data active = inhibition above about 50%
# RecA intein inh: blocks M. tuberculosis RecA intein splicing; cell-free RecA intein splicing, fluorescence; inhibition, % (test concentration not listed); actives 0.75% (n = 290,000); AID 2221; in the data active = inhibition above about 30%
# Target sequence (P9WHJ3 whole entry, looked up): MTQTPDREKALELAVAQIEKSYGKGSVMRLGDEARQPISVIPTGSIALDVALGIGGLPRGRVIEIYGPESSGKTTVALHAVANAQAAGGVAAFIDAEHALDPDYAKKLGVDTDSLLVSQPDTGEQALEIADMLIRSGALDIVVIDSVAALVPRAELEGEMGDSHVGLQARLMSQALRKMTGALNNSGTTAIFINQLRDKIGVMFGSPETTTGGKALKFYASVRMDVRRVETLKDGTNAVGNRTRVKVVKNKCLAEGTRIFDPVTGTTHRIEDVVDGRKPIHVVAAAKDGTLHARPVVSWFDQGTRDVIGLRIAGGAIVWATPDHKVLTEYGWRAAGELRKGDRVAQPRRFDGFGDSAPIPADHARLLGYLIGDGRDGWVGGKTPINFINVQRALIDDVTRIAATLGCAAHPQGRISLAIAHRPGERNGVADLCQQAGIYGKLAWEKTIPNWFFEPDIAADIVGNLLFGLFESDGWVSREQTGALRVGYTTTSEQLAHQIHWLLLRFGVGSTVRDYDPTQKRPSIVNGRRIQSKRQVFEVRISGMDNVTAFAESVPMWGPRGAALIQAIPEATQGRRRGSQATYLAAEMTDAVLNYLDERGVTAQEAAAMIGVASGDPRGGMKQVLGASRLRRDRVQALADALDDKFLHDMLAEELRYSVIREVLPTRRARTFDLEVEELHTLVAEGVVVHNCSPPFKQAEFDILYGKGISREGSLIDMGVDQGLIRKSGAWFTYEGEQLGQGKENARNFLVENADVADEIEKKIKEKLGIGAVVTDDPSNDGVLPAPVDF
# Numbers stand for hits; 0 = inactive; - = no result shown; ! = not active in a repeat. Rows were chosen to be rich in hits. Some 1.7% of all compounds tested hit in one or more screens of this group.
SMILES,CCHFV vOTU inh,PriA SSB inh,SARS 3CLpro inh,DUSP3 inh,RecA intein inh
CNS(=NS(=O)(=O)c1ccccc1)c1ccc(C)cc1 (centres undefined),-,0,-,-,-
Cc1ccc(-c2nc3ccccn3c2NCc2ccc3c(c2)OCO3)cc1,0,45,0,0,0
CC(C)c1ccc(N2C(=O)C(Cl)=C(N3CCOCC3)C2=O)cc1,0,0,0,0,0
Cc1ccc(S(=O)(=O)N2CCN(c3ccc(-c4cccs4)nn3)CC2)cc1,-,0,-,-,-
CCOc1ccc(C(=O)Nc2ccc3c(c2)CN(S(=O)(=O)c2cccs2)CC3)cc1,-,0,-,-,-
O=C1c2ccccc2C(=O)N1CCCCN(C(=O)c1ccc([N+](=O)[O-])o1)c1ccc(Cl)cc1,-,40,-,-,-
O=C(O)c1ccc(N2CCc3ccccc32)c([N+](=O)[O-])c1,0,0,0,0,0
C=CC[C@H](CC(=O)N(CCO)Cc1ccccc1)C(=O)N[C@H](COC(=O)[C@@H](CC=C)CC(=O)OC(C)(C)C)Cc1ccccc1,0,0,-,-,-
COc1ccc(-n2nc3c(c2NC(=O)Cc2cccc4ccccc24)CS(=O)C3)cc1 (centres undefined),-,0,-,-,-
CC(=O)N1CCN(Cc2nc3cc(NC(=O)c4ccc(F)cc4)ccc3n2C)CC1,0,0,0,57,0
Cc1cc(C)n(CC(=O)N2CCCC(C(=O)c3cccc(OC(C)C)c3)C2)n1 (centres undefined),0,0,0,52,0
CC(C)C1CC(CCNCc2ccc(N(C)C)cc2)(c2ccccc2)CCO1 (centres undefined),0,0,0,0,0
CCCCN(C)S(=O)(=O)c1cc2c3c(c1)CCC(=O)N3CCC2,0,0,0,55.7,0
O=C(COC(=O)c1ccccc1SCC(=O)N1CCCC1)Nc1ccccc1C(F)(F)F,0,0,0,0,0
CCOC(=O)c1ccc(N2C(=O)c3n[nH]c(C)c3C2c2cccnc2)cc1 (centres undefined),0,0,0,0,0
O=C(NCC(c1cccs1)S(=O)(=O)c1ccccc1)C(=O)NC1CCCCC1 (centres undefined),-,0,-,-,-
CCOc1cc(-c2cc(-c3ccc(C)o3)nc(N)c2C#N)ccc1O,0,0,0,0,0
C[C@H](NC(=O)c1ccco1)C(=O)Nc1nc(-c2ccccn2)cs1,0,53,-,-,-
CN1C(=O)Cc2cc(S(=O)(=O)N3CCN(c4cccc(C(F)(F)F)c4)CC3)ccc21,0,0,0,52,0
O=C(Nc1ccc(C(=O)NCCCN2CCCCC2)cc1)C1=CSCCO1,0,0,0,57,0
Cc1ccc2c(C)c(C(=O)N3CCN(c4ncccn4)CC3)oc2c1C,0,85,0,0,0
O=[N+]([O-])c1ccc(Nc2ccccc2O)c2nonc12,0,41,0,0,0
O=C(O)c1ccccc1Nc1ccc([N+](=O)[O-])cc1,0,0,0,0,0
O=C(NCc1ccccc1Cl)c1cn(-c2cccc(F)c2)nn1,-,0,-,-,-
Cc1cccc(Nc2nc(N)nc(N)c2N=O)c1,0,0,-,-,-
SMILES,CCHFV vOTU inh,PriA SSB inh,SARS 3CLpro inh,DUSP3 inh,RecA intein inh
CCCCn1c(NC(=O)c2ccccc2)c(S(=O)(=O)c2ccc(C)cc2)c2nc3ccccc3nc21,-,54.0,-,-,-
c1ccc(-c2ccccn2)nc1,0,0,0,0,0
Cc1cc(S(=O)(=O)Nc2ccc3c(c2)C(=O)N(C)CCO3)ccc1F,-,0,-,-,-
CC(=O)Oc1ccc(/C=N/NS(=O)(=O)c2ccc(C)cc2)c(OC(C)=O)c1,0,-,0,53.9,0
O=C(CN1C(=O)NC2(CCCC2)C1=O)Nc1nc(-c2ccccn2)cs1,-,97.8,-,-,-
COc1cnc(-c2ccccn2)nc1NC(C)C,0,95,0,0,0
O=C(CCC1CCN(Cc2ccc(Cl)cc2)CC1)NC1CC1,0,0,0,0,0
CSc1nc(-c2ccco2)nn1C(=O)c1cccs1,0,0,0,0,31.8
COc1ccc(NC(C)=O)cc1NC(=O)CCn1c(=O)oc2ccc(Cl)cc21,-,0,-,-,-
O=C(Nc1ccccc1F)c1cc(C2CCN(C(=O)c3cccs3)CC2)[nH]n1,-,0,-,-,-
Cc1ccc(C(=O)Cn2nc(-c3ccccc3)c3sc(N4CCOCC4)nc3c2=O)c(C)c1,-,0,-,-,-
Nc1nc(C(=O)O)co1,-,0,-,-,-
CCc1ccccc1NC(=O)CSc1nccc(N2CCN(c3ccccc3OC)CC2)n1,-,0,-,-,-
O=S(=O)(NCC1CCCN1c1ccccc1)c1ccc(OC(F)(F)F)cc1 (centres undefined),-,0,-,-,-
Cc1nn2c(N3CCN(C4CCCC4)CC3)cc(C(C)(C)C)nc2c1-c1ccccc1,0,0,0,51,0
O=C(Cn1cc(-c2ccc(F)cc2)cn1)N1CCC(S(=O)(=O)c2ccc(F)cc2)CC1,-,0,-,-,-
CC(=O)Nc1ccc(NC(=O)c2cccc3ccccc23)cc1,0,0,0,59.7,0
O=C(Nc1nc(-c2ccccn2)cs1)c1ccc(N2CCCC2)nn1,-,72,-,-,-
CCC(c1ccccc1)c1nnc(NC(=O)c2ccco2)s1 (centres undefined),0,0,0,0,0
CCOC(=O)C(=CNc1cc(C)nn1C(C)(C)C)C(=O)OCC,0,0,0,0,0
Nc1[nH]n(-c2ccccc2)c(=O)c1N=Nc1ccccc1,0,74.8,0,0,0
CCC(C(=O)NCCCN1CC(C)CC(C)C1)n1ncn2c(cc3occc32)c1=O (centres undefined),0,0,0,57.7,0
COc1ccc(N(C(=O)c2c(-c3ccccc3Cl)noc2C)C2C=CS(=O)(=O)C2)c(OC)c1 (centres undefined),-,0,-,-,-
CCC(C)(C)NC(=O)c1sccc1Oc1ccc(F)cc1[N+](=O)[O-],0,0,0,51,0
COc1ccccc1CNC(=O)C(=O)Nc1ccc(C)c(F)c1,-,0,-,-,-
SMILES,CCHFV vOTU inh,PriA SSB inh,SARS 3CLpro inh,DUSP3 inh,RecA intein inh
COc1ccc(-c2noc(-c3c(SC)nn(CC(=O)Nc4cccc(SC)c4)c3N)n2)cc1,-,0,-,-,-
CCc1ccc(C(=O)Cn2ncc(Cl)c(Cl)c2=O)cc1,0,0,0,0,0
O=C1NC(=NS(=O)(=O)c2ccccc2)S/C1=C\c1cc([N+](=O)[O-])ccc1O,-,0,-,-,-
Cc1ccc(NC(=O)C2CC(=O)N/C(=N/N=C/c3ccco3)S2)cc1 (centres undefined),0,-,0,58,0
COc1cc(/C=C/C(=O)NCCn2c(C)cc3ccccc32)cc(OC)c1OC,0,48,0,0,0
N#C/C(=C\c1ccc([N+](=O)[O-])cc1)c1nc2ccccc2[nH]1,-,0,-,-,-
COc1cc(N2CCN(S(=O)(=O)c3cc(C)c(C)cc3C)CC2)nc(OC)n1,-,0,-,-,-
O=C(NCCOc1ccc2nnc(-c3cccc(F)c3)n2n1)c1ccccc1Cl,-,0,-,-,-
Nc1ccc(S(=O)(=O)c2cc(O)c3ccccc3c2O)cc1,71,0,-,-,-
COc1ccc(S(=O)(=O)N=C2C=C(Nc3ccc(O)cc3)C(=O)c3ccccc32)cc1,-,40,-,-,-
Cc1ccc(C(=O)Nc2nnc(CC(=O)N/N=C/c3ccc(O)c(O)c3)s2)cc1,0,-,0,54,0
COc1cccc(CNS(=O)(=O)c2c(C(=O)N3CCCCC3)c(C)n(C)c2C)c1,0,0,0,54,0
CC(NCc1cccc(Cl)c1Cl)C(O)c1ccccc1 (centres undefined),0,116,0,0,0
C=CCOc1cccc(C2C(=C(O)c3ccccc3)C(=O)C(=O)N2CCN2CCOCC2)c1 (centres undefined),-,0,-,-,-
COc1ccc(CC(=O)NC2CC2)cc1OC,0,0,0,53.0,0
O=C(NCC1CCCO1)C(c1ccco1)N(Cc1ccc(F)cc1)C(=O)CN1C(=O)c2ccccc2S1(=O)=O (centres undefined),0,0,0,58,0
O=C(NCc1ccnc(-c2ccsc2)c1)c1ccccc1Br,-,0,-,-,-
